Source: PubChem BioAssay (NCATS)
Records with an inconclusive call do not appear. Unmarked numbers belong to inactive results. Calls of active or inactive are those of the source. Calls follow the shape of the dose curve; as a rule, active = well fitted curve in either direction with a large enough effect (not every such curve was filed as active); inconclusive = small, poorly fitted or top-dose-only effect, or another doubt; inactive = flat fitted curve, though single readings scatter.

assay: NFAT Signaling Pathway (AID 444); conditions: Jurkat NFAT-bla M1, carbachol, beta-lactamase ratio, 5 h; at 7.69 µM (top of the series) unless noted;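 also: carbachol stimulus at about its EC50 of 1 µM final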
How it was run: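 Jurkat cells carrying an NFAT-driven β-lactamase reporter and co-transfected muscarinic M1 receptor were treated with compound plus carbachol (1 uM final, an EC50 level) for 5 h at 37 °C. CCF4 loading followed for 1 h at RT; 460/530 nm ratio gave %activity.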
% is scaled to controls: 0 for no effect and ±100 for the full control effect.

| SMILES | activity change, negative = inhibition |
| --- | --- |
| Clc1ccccc1-c1ccc2ncnc(N3CCNCC3)c2c1 | -4.54% |
| CN(C)c1ccc(-c2cc(Nc3ccc(F)cc3)ncn2)cc1 | -8.8% |
| COc1ncc2nc(-c3cccs3)c(=O)n(CCc3ccccc3)c2n1 | 11.4% |
| COc1ncc2nc(-c3ccccc3)c(=O)n(-c3ccccc3)c2n1 | 3.29% |
| Cc1noc(C)c1-c1nccc(N2CCOCC2)n1 | 4.77% |
| FC(F)(F)c1ccccc1-c1cc(NCc2ccccc2)ncn1 | -0.248% |
| Cn1c(=O)c(-c2ccc(Cl)cc2)nc2cnc(Nc3ccccc3)nc21 | -8.39% |
| COc1cccc(Nc2ncc3nc(C)c(=O)n(C4CC4)c3n2)c1 | 5.07% |
| CNc1nc(-c2ccc3c(c2)OCO3)nc2ccccc12 | 1.91% |
| COc1cccc(Cn2c(=O)c(C)nc3cnc(OC)nc32)c1 | 5.79% |
| Cc1nc2cncnc2n(C2CC2)c1=O | 2.34% |
| COc1cccc(Cn2c(=O)cnc3cncnc32)c1 | -18.4% |
| COCCn1c(=O)c(-c2cc(F)cc(F)c2)nc2cnc(N3CCOCC3)nc21 | 18.8% |
| CN(C)C(=O)c1ccc(-c2cc(NCc3cccnc3)ncn2)cc1 | 21.1% |
| Cc1noc(C)c1-c1cc(NCc2cccnc2)ncn1 | -0.73% |
| COCCn1c(=O)c(C)nc2cnc(N(C)C)nc21 | 13.3% |

| SMILES | activity change, negative = inhibition |
| --- | --- |
| COc1ccc2[nH]cc(CCNc3ncnc4ccc(-c5cccnc5)cc34)c2c1 | 18.7% |
| Cn1c(=O)c(-c2cccc(C#N)c2)nc2cnc(Oc3ccccc3)nc21 | -0.708% |
| O=c1c(-c2cc(F)cc(F)c2)nc2cnc(N3CCOCC3)nc2n1Cc1cccs1 | 22.7% |
| CNc1ncnc2ccc(-c3ccccc3CN(C)C)cc12 | -2.46% |
| CN(C)C(=O)c1ccc(-c2cc(Nc3ccccc3)ncn2)cc1 | 4.63% |
| COc1cccc(Nc2ncc3ncc(=O)n(CCc4ccccc4)c3n2)c1 | 4.6% |
| COc1ccc(-c2nc3cnc(Nc4cccc(OC)c4)nc3n(C[C@H]3CCCO3)c2=O)cc1 | -19.9% |
| Cc1ccccc1-c1cc(N(C)C)ncn1 | -0.723% |
| Cc1cccc(CNc2cc(-c3c(C)noc3C)ncn2)c1 | -10.8% |
| COc1ccccc1CNc1cc(-c2c(C)noc2C)ncn1 | -3.28% |
| Cn1c(=O)c(-c2ccc(Cl)cc2)nc2cnc(N3CCOCC3)nc21 | 26.9% |
| COc1ncc2nc(C)c(=O)n(C3CC3)c2n1 | -4.48% |
| O=c1cnc2cncnc2n1Cc1ccccc1Cl | -28.3% |
| CCNc1ncc2ncc(=O)n(CCOC)c2n1 | 4.31% |
| COc1ccccc1-c1cncnc1NCCNC(C)=O | 1.19% |

assay: Stat Signaling Pathway (AID 446); conditions: ME-180 SIE beta-lactamase reporter, IL-6 stimulated, 5 h; at 7.69 µM (top of the series) unless noted;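 also: ME-180 cervical cancer cells given 40 pM IL-6 alongside compound; SIE-controlled beta-lactamase reporter measured as 460/530 nm FRET emission ratio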
How it was run: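 Reporter line: ME-180 cervical carcinoma, SIE-beta-lactamase. Treatment: compound with 40 pM IL-6, 5 hrs, 37 C, in low-serum OPTI-MEM with 10 mM HEPES pH 7.3. Detection: 460/530 nm fluorescence.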

| SMILES | activity, negative = inhibition |
| --- | --- |
| Clc1ccccc1-c1ccc2ncnc(N3CCNCC3)c2c1 | 5.5% |
| COCCn1c(=O)c(-c2cn(C)c3ccccc23)nc2cnc(N3CCOCC3)nc21 | -11.9% |
| CN(C)c1ccc(-c2cc(Nc3ccc(F)cc3)ncn2)cc1 | -12% |
| COc1ncc2nc(-c3ccccc3)c(=O)n(-c3ccccc3)c2n1 | -8.81% |
| Cc1noc(C)c1-c1nccc(N2CCOCC2)n1 | 14.5% |
| FC(F)(F)c1ccccc1-c1cc(NCc2ccccc2)ncn1 | 4.93% |
| Cn1c(=O)c(-c2ccc(Cl)cc2)nc2cnc(Nc3ccccc3)nc21 | -6.29% |
| COc1ccc(Oc2ncc3nc(-c4ccc(Cl)cc4)c(=O)n(C[C@H]4CCCO4)c3n2)cc1 | -13.9% |
| COc1cccc(Nc2ncc3nc(C)c(=O)n(C4CC4)c3n2)c1 | -13.4% |
| COc1cccc(Cn2c(=O)c(-c3cc(F)cc(F)c3)nc3cnc(N(C)C)nc32)c1 | 91.4% [activator] (active) |
| CNc1nc(-c2ccc3c(c2)OCO3)nc2ccccc12 | -1.35% |
| COc1cccc(Cn2c(=O)c(C)nc3cnc(OC)nc32)c1 | -2.86% |
| Cc1nc2cncnc2n(C2CC2)c1=O | -12.1% |
| COc1cccc(Cn2c(=O)cnc3cncnc32)c1 | -2.31% |
| CN(C)C(=O)c1ccc(-c2cc(NCc3cccnc3)ncn2)cc1 | 21.7% |
| Cc1noc(C)c1-c1cc(NCc2cccnc2)ncn1 | 8.46% |
| CS(=O)(=O)Nc1cccc(-c2ccc3ncnc(NCCN4CCOCC4)c3c2)c1 | 2.22% |

| SMILES | activity, negative = inhibition |
| --- | --- |
| COCCn1c(=O)c(C)nc2cnc(N(C)C)nc21 | -5.78% |
| COc1ccc2[nH]cc(CCNc3ncnc4ccc(-c5cccnc5)cc34)c2c1 | -10.2% |
| Cn1c(=O)c(-c2cccc(C#N)c2)nc2cnc(Oc3ccccc3)nc21 | 1.85% |
| O=c1c(-c2cc(F)cc(F)c2)nc2cnc(N3CCOCC3)nc2n1Cc1cccs1 | 6.69% |
| CNc1ncnc2ccc(-c3ccccc3CN(C)C)cc12 | -1.81% |
| CN(C)C(=O)c1ccc(-c2cc(Nc3ccccc3)ncn2)cc1 | 4.86% |
| COc1cccc(Nc2ncc3ncc(=O)n(CCc4ccccc4)c3n2)c1 | -3.68% |
| COc1ccc(-c2nc3cnc(Nc4cccc(OC)c4)nc3n(C[C@H]3CCCO3)c2=O)cc1 | 16.7% |
| Cc1ccccc1-c1cc(N(C)C)ncn1 | 7.1% |
| Cc1cccc(CNc2cc(-c3c(C)noc3C)ncn2)c1 | -4.88% |
| COc1ccccc1CNc1cc(-c2c(C)noc2C)ncn1 | -4.72% |
| COc1ncc2nc(C)c(=O)n(C3CC3)c2n1 | -11.2% |
| CN(C)c1ccc(-c2ccc3ncnc(-n4ccnc4)c3c2)cc1 | -10% |
| O=c1cnc2cncnc2n1Cc1ccccc1Cl | -5.06% |
| CCNc1ncc2ncc(=O)n(CCOC)c2n1 | -26.5% |
| COc1ccccc1-c1cncnc1NCCNC(C)=O | 2.82% |
